Bioassay records from PubChem.
This is a sample that favours compounds with a hit; in the whole collection about 9.2% have one here.
NPC1 promoter act = activators of NPC1 promoter | Potency, µM (doses to about 9.22 µM), actives largely listed as activators | Huh7 NPC1 promoter luciferase reporter, 24 h | 320,000 tested, 2.4% active; also: nearly all actives have a fitted effect of over 60% in size
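Cells: Huh7 expressing luciferase under the NPC1 promoter, 1500/well. Seeded 2 h, compound added, incubated 24 h at 37 °C. Luciferase reagent, 10 min ambient, then luminescence.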
SMN2 splice up = enhancers of SMN2 splice variant expression; Potency, µM (highest dose often 46.1 µM), most hits filed as activators; 210,000 tested, 2.8% active; HEK293 SMN2-luciferase splicing reporter, luminescence, 30-36 h; AID 1458; also: nearly all actives have a fitted effect of over 55% in size
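HEK293 cells carry an SMN2 minigene-luciferase reporter in which exon 7 inclusion puts luciferase in frame. Cells were seeded at 2000 cells/well, attached for 10-12 hours, then exposed to compounds for 30-36 hours at 37C before ONE-Glo luminescence.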
ELG1 DNA repair = blocks ELG1-dependent DNA repair in HEK293T cells; 330,000 tested, 2.3% active; Potency, µM (series often up to 46.1 µM), actives largely listed as inhibitors; AID 504467; HEK293T ELG1-luciferase reporter, luminescence, 16 h; DNA damage induced by 5-fluorouridine; also: nearly all actives have a fitted effect of over 55% in size
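5-Fluorouridine DNA damage + compound/DMSO, 2,000 cells/well, 16 h, 37 °C/5% CO2. ONE-Glo, 30 min RT, luminescence. Readout = decrease in reporter signal.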
ELG1 genotoxic = induces genotoxicity in HEK293T cells with luciferase-tagged ELG1. HEK293T ELG1-luciferase reporter, luminescence, 16 h. Potency, µM (doses to about 46 µM), most hits filed as activators. 330,000 tested, 1.3% active; also: nearly all actives have a fitted effect of over 60% in size
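Screening used a luciferase reporter fused to human ELG1 in HEK293T cells. Luminescence was read on a CCD plate imager after 16 hr exposure and 30 min ONE-Glo incubation.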
Rab9 prom act = activators of Rab9 promoter. AID 485297. Potency, µM (doses to about 9.22 µM), actives largely listed as activators. Huh7 Rab9 promoter-luciferase reporter, luminescence, 24 h. 320,000 tested, 2.8% active; also: nearly all actives have a fitted effect of over 60% in size
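Cell-based reporter: Huh7 stable for Rab9 promoter-driven luciferase, plated in reduced-serum medium with 10% FBS at 1500 cells/well, compound-treated 24 h at 37 °C, luminescence read after 10 min reagent.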
FLuc modulator = counter-screen for miR-21 project: firefly luciferase inhibitors or activators. 360,000 tested, 6.9% active. Potency, µM (highest dose often 57.5 µM), hits mostly inhibitors. P08659. purified FLuc, Km substrates, luminescence inhibition; also: nearly all actives have a fitted effect of over 55% in size
Target sequence (P08659 whole entry, looked up): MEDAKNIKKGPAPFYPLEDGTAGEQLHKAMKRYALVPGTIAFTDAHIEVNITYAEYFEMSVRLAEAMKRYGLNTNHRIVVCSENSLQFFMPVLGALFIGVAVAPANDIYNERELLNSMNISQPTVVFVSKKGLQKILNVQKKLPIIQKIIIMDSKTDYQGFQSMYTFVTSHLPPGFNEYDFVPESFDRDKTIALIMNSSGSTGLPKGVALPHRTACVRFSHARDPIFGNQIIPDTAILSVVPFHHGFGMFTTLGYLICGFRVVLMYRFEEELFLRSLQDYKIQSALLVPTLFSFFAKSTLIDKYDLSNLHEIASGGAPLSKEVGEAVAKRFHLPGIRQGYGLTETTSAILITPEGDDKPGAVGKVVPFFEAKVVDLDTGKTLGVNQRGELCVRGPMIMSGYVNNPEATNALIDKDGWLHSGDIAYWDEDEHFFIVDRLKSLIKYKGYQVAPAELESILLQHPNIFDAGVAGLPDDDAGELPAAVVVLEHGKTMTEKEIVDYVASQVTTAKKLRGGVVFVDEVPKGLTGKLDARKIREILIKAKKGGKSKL
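Purified P. pyralis luciferase, 10 nM final, with Km-level 10 uM D-luciferin and 10 uM ATP in 50 mM Tris acetate pH 7.5, 10 mM Mg acetate, 0.01% Tween-20, 0.05% BSA; 6-point qHTS titration about 60 µM downward; luminescence read.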
A number is an active result; [ ] = dose if it differs, or a comment. Calls follow the shape of the dose curve; as a rule, active = well fitted curve in the direction sought with a large enough effect; inconclusive = small, poorly fitted or top-dose-only effect, or another doubt; inactive = no such curve, though single readings can be large; an effect the other way counts as inactive or inconclusive.

`CC(OC(=O)C1CCCC1)C(=O)Nc1ccc(S(N)(=O)=O)cc1` (configuration not stated) gave NPC1 promoter act inactive, ELG1 DNA repair inactive, ELG1 genotoxic inactive, Rab9 prom act inactive and FLuc modulator inactive.
COc1ccccc1CCc1nnc(CCC(=O)N(C)Cc2cccc3cnccc23)o1 was read as NPC1 promoter act 4µM, ELG1 DNA repair inconclusive, ELG1 genotoxic inactive, Rab9 prom act 2.8µM and FLuc modulator 12µM.
For CCOc1ccc(/C=N/NS(=O)(=O)c2ccc(C)cc2)cc1OC the results were NPC1 promoter act inactive, ELG1 DNA repair inactive, ELG1 genotoxic inactive, Rab9 prom act inactive and FLuc modulator inactive.
`CCOc1ccc(Oc2ccc(S(=O)(=O)N3CCOCC3)cc2N)cc1` gave NPC1 promoter act inactive, SMN2 splice up inactive, ELG1 DNA repair 9.2µM, ELG1 genotoxic inactive, Rab9 prom act inactive and FLuc modulator inactive.
Screening O=C(Nc1ccc(NC(=O)c2ccccc2Cl)cc1)c1cccnc1 returned NPC1 promoter act inactive, ELG1 DNA repair inactive, ELG1 genotoxic inactive, Rab9 prom act inactive and FLuc modulator inactive.
Cc1cc(C)n(-c2nc(SCC(=O)O)c3c4c(sc3n2)CCCC4)n1 was read as NPC1 promoter act inactive, ELG1 DNA repair inactive, ELG1 genotoxic inactive, Rab9 prom act inactive and FLuc modulator inconclusive.
`CCC(=O)N1CCc2cc(Br)cc(S(=O)(=O)N3CCC(C(=O)Nc4ccccc4CC)CC3)c21` gave SMN2 splice up inactive and FLuc modulator inactive.
Screening Cc1noc(C)c1C(=O)Nc1nc2ccccc2s1 returned NPC1 promoter act inactive, ELG1 DNA repair inconclusive, ELG1 genotoxic inconclusive, Rab9 prom act inconclusive and FLuc modulator 17µM.
`O=C(c1cc2cc([N+](=O)[O-])ccc2oc1=O)N1CCOCC1` gave NPC1 promoter act inactive, ELG1 DNA repair inconclusive, ELG1 genotoxic inactive, Rab9 prom act inactive and FLuc modulator 2.4µM.
COC(=O)[C@@]1(Cc2ccc(OC)cc2)[C@H]2c3cc(C(=O)N(C)C)n(CCc4c[nH]c5ccc(O)cc45)c3C[C@H]2CN1C(=O)c1ccccc1 was read as SMN2 splice up inactive.
Nc1ccc(-c2ccc3ccccc3n2)cc1 was read as NPC1 promoter act 1.5µM, SMN2 splice up 3.2µM and Rab9 prom act 1.3µM.
`Cc1csc2nc(CSc3nc4ccccc4o3)cn12` gave NPC1 promoter act 4µM, SMN2 splice up inactive, ELG1 DNA repair inconclusive, ELG1 genotoxic inconclusive, Rab9 prom act inconclusive and FLuc modulator 21µM.
CC(=O)Nc1ccc(S(=O)(=O)NC2(C(F)(F)F)C(=O)Nc3c2c(=O)[nH]c(=O)n3-c2ccc(C)cc2)cc1 (configuration not stated) was read as SMN2 splice up inactive and FLuc modulator inactive.
Cc1[nH]nc2ncc(C(=O)c3cc(F)ccc3O)cc12 was read as NPC1 promoter act inactive, SMN2 splice up inactive, ELG1 DNA repair 18.4µM, ELG1 genotoxic inactive, Rab9 prom act inactive and FLuc modulator inactive.
O=C(CSc1ncn[nH]1)c1ccc2c(c1)OCO2 was read as NPC1 promoter act inactive, SMN2 splice up inactive, ELG1 DNA repair inconclusive, ELG1 genotoxic inconclusive, Rab9 prom act inactive and FLuc modulator inconclusive.
Screening CNc1nnc(-c2ccc(N(C)C)cc2)s1 returned NPC1 promoter act 0.56µM, SMN2 splice up 2.8µM, ELG1 DNA repair inconclusive, ELG1 genotoxic inconclusive, Rab9 prom act 0.45µM and FLuc modulator 2.1µM.
CCOC(=O)c1sc(NC(=O)CC(C)c2ccccc2)nc1C (configuration not stated) was read as NPC1 promoter act inactive, ELG1 DNA repair inconclusive, ELG1 genotoxic inactive, Rab9 prom act inactive and FLuc modulator inactive.
COc1cc(/C=C(\C#N)c2nc3ccc(C)cc3[nH]2)cc([N+](=O)[O-])c1O was read as NPC1 promoter act inactive, SMN2 splice up inconclusive, ELG1 DNA repair inconclusive, ELG1 genotoxic inconclusive, Rab9 prom act inconclusive and FLuc modulator 3.8µM.
For CCOc1ccc(NC(=O)CSc2ncc3c(n2)-c2ccc(Cl)cc2N(Cc2ccccc2)S3(=O)=O)cc1 the results were FLuc modulator inactive.
Screening Cc1c(C(=O)N/N=C/c2ccc(O)c(Br)c2)sc(N)c1C#N returned NPC1 promoter act inactive, SMN2 splice up inconclusive, ELG1 DNA repair inactive, ELG1 genotoxic inconclusive, Rab9 prom act inactive and FLuc modulator 13.5µM.
Screening CS(=O)(=O)c1ccc(C(=O)NNC(=O)c2ccccc2-n2cccc2)cc1 returned NPC1 promoter act inactive, ELG1 DNA repair inactive, ELG1 genotoxic inactive, Rab9 prom act inactive and FLuc modulator inactive.
For COCCSc1nnc(NC(=O)CSc2ccccc2)s1 the results were NPC1 promoter act inactive, SMN2 splice up inactive, ELG1 DNA repair inactive, ELG1 genotoxic inactive, Rab9 prom act inactive and FLuc modulator inactive.
O=C1C(Cl)=C(Nc2ccc(S(=O)(=O)Nc3ccccn3)cc2)C(=O)c2ccccc21 was read as SMN2 splice up inactive[9.22 µM].
Screening Cc1cc(C(=O)CSc2nc3ccccc3o2)c(C)n1C1CC1 returned NPC1 promoter act 2.2µM, SMN2 splice up 11µM, ELG1 DNA repair inconclusive, ELG1 genotoxic 18µM, Rab9 prom act 2.2µM and FLuc modulator 13µM.
For NC(=O)c1cc2ccc(O)cc2oc1=NCc1ccccc1 the results were NPC1 promoter act inactive, SMN2 splice up inactive, ELG1 DNA repair 9.2µM, ELG1 genotoxic inactive, Rab9 prom act inactive and FLuc modulator inactive.
Screening O=C(NCC1COc2ccccc2O1)c1ccc(F)c(S(=O)(=O)N2CCOCC2)c1 (configuration not stated) returned NPC1 promoter act inactive, ELG1 DNA repair inactive, ELG1 genotoxic inactive, Rab9 prom act inactive and FLuc modulator inactive.
`Clc1cccc(CSc2ncn(-c3ccccc3)n2)c1` gave NPC1 promoter act inactive, SMN2 splice up inconclusive, ELG1 DNA repair inconclusive, ELG1 genotoxic inconclusive, Rab9 prom act inactive and FLuc modulator 19µM.
Screening S=C(Nc1ccc2c(c1)OCO2)Nc1ccc2c(c1)OCO2 returned NPC1 promoter act inactive, SMN2 splice up inactive, ELG1 DNA repair inactive, ELG1 genotoxic inactive, Rab9 prom act inactive and FLuc modulator inconclusive.
For CCN(CC(=O)Nc1c(F)cccc1F)C(=O)/C=C/c1ccc2ccccc2n1 the results were NPC1 promoter act inactive, ELG1 DNA repair inactive, ELG1 genotoxic inactive, Rab9 prom act inactive and FLuc modulator inactive.
Cc1csc2nc(NC(=O)c3ccccc3)sc(=O)c12 was read as NPC1 promoter act inactive, ELG1 DNA repair inconclusive, ELG1 genotoxic inconclusive, Rab9 prom act inactive and FLuc modulator 4.3µM.
Screening CCCC(=O)N1CCN(c2ccc(NC(=O)c3cccs3)cc2Cl)CC1 returned NPC1 promoter act inactive, SMN2 splice up inactive, ELG1 DNA repair 7.3µM, ELG1 genotoxic inactive, Rab9 prom act inactive and FLuc modulator inactive.
CC1Cc2ccccc2N1c1ncnc2nc[nH]c12 (configuration not stated) was read as NPC1 promoter act inactive, SMN2 splice up inactive, ELG1 DNA repair inactive, ELG1 genotoxic inactive, Rab9 prom act inactive and FLuc modulator 21µM.
